We go through five compounds from PubChem BioAssay.

Activity calls are given as the source filed them.

Test [1] deals with Plasmodium falciparum Sir2 (PF13_0152, Sir2A). Nature of the test: Plasmodium falciparum Sir2A binding compounds – biochemical, small-molecule microarray, 635 nm fluorescence, primary screen (AID 1098).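 Note: score merges spot fluorescence intensity with its signal-to-noise ratio.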 To be noted: fluorescence 635 nm, higher = more signal.
The nature of test [2]: probe aDKK1 binding to arrayed compounds – biochemical, biotinylated probe, 635/667 nm fluorescence, primary screen (AID 1099).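 Note: score merges 667nm spot fluorescence with signal to noise across triplicate slides.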 To be noted: small-molecule microarray, higher = more signal.
A short description of test [3]: probe aCHRDL2 binding to arrayed compounds – biochemical, biotinylated probe, 635/667 nm fluorescence, primary screen (AID 1100). To be noted: small-molecule microarray, higher = more signal.
Test [4] in a line: change in splice reporter luminescence, either direction, cell-based, HEK293, spliceosome inhibition project, primary screen (AID 1101).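 Note: HEK293 cells carrying a splicing-competent luciferase reporter gene; test concentration not given here.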 To be noted: HEK293 splicing luciferase reporter, 24 h, higher = more signal, called active from +8 up or from −8 down. On the technique in general: In a reporter assay the amount or activity of a reporter protein is the signal.
For test [5], the target named is Fibroblast growth factor 10 (Homo sapiens) (UniProt O15520). Nature of the test: compounds binding fibroblast growth factor 10 – biochemical, small-molecule microarray, 635 nm fluorescence, primary screen (AID 1102). To be noted: FGF10 binding, fluorescence 635 nm, higher = more signal.
In test [6] the test system is glycogen synthase kinase-3 (GSK3A per assay name; protocol says GSK3B). Briefly: compounds binding glycogen synthase kinase-3 – biochemical, small-molecule microarray, 635 nm fluorescence, GSK3A, primary screen (AID 1103). Note: the record names both GSK3A and GSK3B. To be noted: fluorescence 635 nm, higher = more signal.
Test [7] addresses Epidermal growth factor receptor (Homo sapiens) (UniProt P00533). Nature of the test: compounds binding epidermal growth factor receptor – biochemical, small-molecule microarray, 635 nm fluorescence, primary screen (AID 1104).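 Note: score merges 667 nm emission intensity with spot signal to noise over triplicate slides.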 To be noted: EGFR binding, higher = more signal.
Test [8] has as its target Follistatin-related protein 3 (Homo sapiens) (UniProt O95633). Nature of the test: compounds binding follistatin-related protein 3 – biochemical, small-molecule microarray, 635 nm fluorescence, primary screen (AID 1105).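 Note: score merges emission near 667 nm and signal to noise per printed spot across three slides.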 To be noted: FSTL3 binding, higher = more signal.
The target of test [9] is Dickkopf-related protein 1 (Homo sapiens) (UniProt O94907). Briefly: small molecules binding DKK1 protein – biochemical, small-molecule microarray, 635 nm fluorescence scan, primary screen (AID 1106).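 Note: score merges emission near 667 nm with signal to noise over three replicate slides.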 To be noted: higher = more signal.
Test [10] has as its system Inhibin beta A chain (activin A). Nature of the test: small molecules binding activin A – biochemical, small-molecule microarray, 635 nm fluorescence scan, primary screen (AID 1107).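 Note: mouse activin A protein probed at 4.33 µg/mL on printed slides; score merges bound-protein fluorescence near 667 nm with spot signal-to-noise.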 To be noted: INHBA, higher = more signal.
Test [11] has as its system Human papillomavirus type 1a protein E7 (residues 44-93). Nature of the test: small molecules binding HPV E7 44-93 – biochemical, small-molecule microarray, residues 44-93, 635 nm fluorescence, primary screen (AID 1108).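 Note: E7 fragment applied at 1 µg/mL in TBST for 1 h at 4 C; score combines spot fluorescence with its signal to noise ratio.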 To be noted: fluorescence 635 nm, higher = more signal.
Test [12] in a line: hepatitis C replication reporter changes, two-sided – Huh7 cells, luciferase reporter, HCV replication inhibitor project, primary screen (AID 1109).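 Note: huh7 hepatoma cells harbouring a luciferase neomycin HCV replicon reporter; luciferase luminescence as measure of HCV replicon replication; test concentration not given here.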 To be noted: Huh7 HCV replicon luciferase reporter, 48 h; higher = more signal.
The target in test [13] is Left-right determination factor 2 (Homo sapiens) (UniProt O00292). Briefly: small molecules binding LEFTY2 protein – biochemical, small-molecule microarray, 635 nm fluorescence scan, primary screen (AID 1110). To be noted: higher = more signal.
Test [14] has as its target Calmodulin-1 (Homo sapiens) (UniProt P0DP23). Nature of the test: small molecules binding calmodulin-1 with EGTA – biochemical, small-molecule microarray, Cy5-labelled CALM1, profiling panel (AID 1111).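 Note: labelled calmodulin applied in Tris saline Tween buffer holding calcium plus EGTA and DTT.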 To be noted: Cy5-CALM1 binding fluorescence, higher = more signal.
Test [15] shares this target. Briefly: small molecules binding Ca-loaded calmodulin-1 – biochemical, small-molecule microarray, Cy5-labelled CALM1, plus calcium, artefact control for SMM control-protein annotation, profiling panel (AID 1112).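 Note: score merges spot fluorescence with signal to noise from triplicate slides.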 To be noted: Cy5-CALM1 binding fluorescence, higher = more signal.
The nature of test [16]: probe aWnt5a binding to arrayed compounds – biochemical, biotinylated probe, 635/667 nm fluorescence, primary screen (AID 1113).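 Note: score merges 667 nm fluorescence intensity with signal-to-noise per printed feature.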 To be noted: small-molecule microarray, higher = more signal.
A short description of test [17]: probe aShh binding to arrayed compounds – biochemical, biotinylated probe, 635/667 nm fluorescence, primary screen (AID 1114).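 Note: probe is biotin-labelled aShh protein from a stem cell growth factor screen; measures binding of labelled protein to compounds printed on the slide; score merges feature fluorescence at 667 nm with signal-to-noise.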 To be noted: small-molecule microarray, higher = more signal.
Test [18] in a line: probe aNog binding to arrayed compounds – biochemical, biotinylated probe, 635/667 nm fluorescence, primary screen (AID 1115).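 Note: probe is biotinylated aNog protein used at 0.15 µg/mL for 1 h at 4 C; z-score combines 667 nm fluorescence of each spot with its signal to noise.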 To be noted: small-molecule microarray, higher = more signal.
The target of test [19] is Torsin-1A-interacting protein 1 (Homo sapiens) (UniProt Q5JTV8). Briefly: compound microarray binding of lysate hLAP1 – cell lysate, small-molecule microarray, COS7 lysate, 635/667 nm fluorescence, primary screen (AID 1116). To be noted: 635 nm fluorescence, higher = more signal.
The target of test [20] is Alpha-bungarotoxin (Bungarus multicinctus) (UniProt P60615). Briefly: compounds binding labelled alpha-BTX control protein – biochemical, small-molecule microarray, Alexa647 label, 635/667 nm fluorescence, artefact control for SMM control protein annotation, profiling panel (AID 1117). To be noted: alpha-BTX-A647 binding fluorescence, higher = more signal.
Sequence of Alpha-bungarotoxin (Bungarus multicinctus) (P60615 whole entry, looked up): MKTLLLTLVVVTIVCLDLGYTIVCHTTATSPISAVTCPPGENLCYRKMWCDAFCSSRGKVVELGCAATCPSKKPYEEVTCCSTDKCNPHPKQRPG

Sequence of Dickkopf-related protein 1 (Homo sapiens) (O94907 whole entry, looked up): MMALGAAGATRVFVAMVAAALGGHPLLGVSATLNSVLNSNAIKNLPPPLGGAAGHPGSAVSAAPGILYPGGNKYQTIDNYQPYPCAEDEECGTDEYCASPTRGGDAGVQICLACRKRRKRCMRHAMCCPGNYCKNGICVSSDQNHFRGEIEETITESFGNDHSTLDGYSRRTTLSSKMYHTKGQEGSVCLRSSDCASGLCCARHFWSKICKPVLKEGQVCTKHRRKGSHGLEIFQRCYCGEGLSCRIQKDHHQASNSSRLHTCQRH
Sequence of Torsin-1A-interacting protein 1 (Homo sapiens) (Q5JTV8 whole entry, looked up): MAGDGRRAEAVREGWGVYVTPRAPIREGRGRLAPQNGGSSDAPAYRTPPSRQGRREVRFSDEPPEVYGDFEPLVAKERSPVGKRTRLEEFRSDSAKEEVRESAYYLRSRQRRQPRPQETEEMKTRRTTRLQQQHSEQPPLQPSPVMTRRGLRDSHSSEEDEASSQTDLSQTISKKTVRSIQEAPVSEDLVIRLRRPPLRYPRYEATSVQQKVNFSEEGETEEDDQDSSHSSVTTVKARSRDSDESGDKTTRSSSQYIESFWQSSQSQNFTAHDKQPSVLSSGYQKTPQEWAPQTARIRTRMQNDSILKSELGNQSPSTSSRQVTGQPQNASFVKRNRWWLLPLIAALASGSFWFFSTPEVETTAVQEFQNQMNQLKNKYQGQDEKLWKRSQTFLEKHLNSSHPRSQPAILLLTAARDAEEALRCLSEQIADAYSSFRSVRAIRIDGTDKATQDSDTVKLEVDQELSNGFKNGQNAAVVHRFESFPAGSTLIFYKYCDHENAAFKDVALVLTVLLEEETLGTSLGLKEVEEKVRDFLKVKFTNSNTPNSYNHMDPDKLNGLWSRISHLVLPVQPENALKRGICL
Sequence of Fibroblast growth factor 10 (Homo sapiens) (O15520 whole entry, looked up): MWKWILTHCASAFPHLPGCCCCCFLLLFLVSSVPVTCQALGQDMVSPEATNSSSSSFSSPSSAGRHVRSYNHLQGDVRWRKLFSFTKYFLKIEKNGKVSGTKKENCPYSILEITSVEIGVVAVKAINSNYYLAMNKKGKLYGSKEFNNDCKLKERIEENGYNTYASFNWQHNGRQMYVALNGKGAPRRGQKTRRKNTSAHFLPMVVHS
Sequence of Follistatin-related protein 3 (Homo sapiens) (O95633 whole entry, looked up): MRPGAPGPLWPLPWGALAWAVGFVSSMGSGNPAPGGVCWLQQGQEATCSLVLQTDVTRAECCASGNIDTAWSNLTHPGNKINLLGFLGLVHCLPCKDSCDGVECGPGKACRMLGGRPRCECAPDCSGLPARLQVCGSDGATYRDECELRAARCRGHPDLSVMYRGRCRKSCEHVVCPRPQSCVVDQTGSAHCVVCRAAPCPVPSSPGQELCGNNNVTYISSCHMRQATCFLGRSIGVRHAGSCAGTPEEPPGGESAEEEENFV
Sequence of Epidermal growth factor receptor (Homo sapiens) (P00533 whole entry, looked up): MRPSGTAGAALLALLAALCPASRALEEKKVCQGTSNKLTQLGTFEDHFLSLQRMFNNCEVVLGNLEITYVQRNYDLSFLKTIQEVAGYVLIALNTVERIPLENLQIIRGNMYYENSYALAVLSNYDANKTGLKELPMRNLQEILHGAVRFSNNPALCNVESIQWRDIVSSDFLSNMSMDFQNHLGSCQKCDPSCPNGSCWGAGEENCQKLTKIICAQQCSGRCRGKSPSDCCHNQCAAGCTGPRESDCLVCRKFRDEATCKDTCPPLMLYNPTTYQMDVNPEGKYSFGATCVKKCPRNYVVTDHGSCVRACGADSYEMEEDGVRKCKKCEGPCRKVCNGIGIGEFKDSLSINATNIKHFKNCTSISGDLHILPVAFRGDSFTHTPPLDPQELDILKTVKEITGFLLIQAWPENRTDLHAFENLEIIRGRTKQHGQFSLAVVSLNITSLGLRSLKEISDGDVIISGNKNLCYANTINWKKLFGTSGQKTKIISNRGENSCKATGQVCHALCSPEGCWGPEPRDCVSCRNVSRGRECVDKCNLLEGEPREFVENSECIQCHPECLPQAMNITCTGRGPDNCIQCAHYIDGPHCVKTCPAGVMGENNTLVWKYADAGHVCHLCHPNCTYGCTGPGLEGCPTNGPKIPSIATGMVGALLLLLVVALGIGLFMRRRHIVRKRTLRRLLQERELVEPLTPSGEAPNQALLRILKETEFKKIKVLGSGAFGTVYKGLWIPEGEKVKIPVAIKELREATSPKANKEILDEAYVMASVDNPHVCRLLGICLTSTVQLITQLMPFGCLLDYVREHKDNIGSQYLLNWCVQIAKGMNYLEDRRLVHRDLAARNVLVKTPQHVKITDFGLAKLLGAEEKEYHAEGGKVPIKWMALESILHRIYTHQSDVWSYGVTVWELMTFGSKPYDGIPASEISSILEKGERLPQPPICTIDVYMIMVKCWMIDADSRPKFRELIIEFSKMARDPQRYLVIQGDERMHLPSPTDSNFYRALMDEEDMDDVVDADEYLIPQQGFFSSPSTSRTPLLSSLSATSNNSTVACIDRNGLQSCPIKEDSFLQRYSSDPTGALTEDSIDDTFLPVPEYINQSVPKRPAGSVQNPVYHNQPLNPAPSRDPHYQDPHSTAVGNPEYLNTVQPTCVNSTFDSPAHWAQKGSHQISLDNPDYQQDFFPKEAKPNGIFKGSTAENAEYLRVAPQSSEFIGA
Sequence of Left-right determination factor 2 (Homo sapiens) (O00292 whole entry, looked up): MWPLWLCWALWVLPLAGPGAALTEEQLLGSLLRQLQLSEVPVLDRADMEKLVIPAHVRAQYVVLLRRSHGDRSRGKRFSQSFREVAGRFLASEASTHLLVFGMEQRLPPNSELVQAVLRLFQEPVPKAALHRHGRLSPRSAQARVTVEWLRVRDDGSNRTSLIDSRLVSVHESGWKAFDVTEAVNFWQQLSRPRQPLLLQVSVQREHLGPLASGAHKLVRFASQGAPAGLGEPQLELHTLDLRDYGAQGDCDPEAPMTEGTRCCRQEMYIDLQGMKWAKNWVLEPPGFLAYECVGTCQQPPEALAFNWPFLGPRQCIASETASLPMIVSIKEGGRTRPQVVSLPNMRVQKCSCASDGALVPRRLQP

Consider `CCCCCCC#C[Si](O[C@H](c1ccccc1)c1cn([C@H](C)c2ccccc2)nn1)(C(C)C)C(C)C`, for which the composite z-score in test [1] was 0.693; in test [2], -0.167; in test [3], -0.365; in test [5], 0.547; in [6], 0.565; in [7] it was 0.483. The composite z-score in [8] was 0.841; in [9], 1.25; in [10] it was 0.327; in [11], 0.444; in test [13], 0.434; in [14] it was -0.193. The composite z-score was -0.455 in test [15]; 0.0317 in test [16]; -0.138 in test [17]; -0.139 in test [18]; -0.0802 in test [19]; -0.0777 in test [20]. The values for the z-score in [4] and in [12] were -0.209 (inactive) and -1.57, respectively.

With `Cc1cc(C)c(C(O)C2C=CC3C(=O)NC(=O)C3N2Nc2ccccn2)c(C)c1` (stereo not given), the composite z-score in [1] is -0.0405; in test [2] it was 0.118; in test [3], 0.862; in test [5], 0.158; in [6], 0.22; in test [7] it was -0.373. The composite z-score in [8] was 0.547; in test [9], -0.669; in test [10] it was 0.838; in test [11], 1.22; in [13], -0.318; in test [14], 0.62. Moreover, the composite z-score is 0.153 in test [15]; -0.0596 in [16]; 0.0469 in test [17]; 1.63 in test [18]; 0.849 in test [19]; 0.0525 in test [20]. The z-score in test [4] was 1.43 (inactive); in [12], 0.544.

For `CC(C)C[C@@H]1NC(=O)[C@@H]2C[C@H](C(=O)NCCCCN(C)C)[C@H](c3ccc(O)cc3)N2C1=O`, the composite z-score in test [1] was 0.791; in test [2], 0.147; in test [3], 0.874; in [5] it was -1.42; in [6], -0.439; in [7] it was -1.29. Also, the composite z-score is -0.401 in test [8]; -0.283 in [9]; -0.134 in test [10]; -0.256 in [11]; -1.58 in test [13]; -0.685 in test [14]. Further, the composite z-score in test [15] was 0.33; in test [16], -0.0977; in test [17] it was -0.0553; in [18], -0.0791; in [19], 0.864; in test [20], -0.318. The figures for the z-score in test [4] and in [12] were 0.619 (inactive) and -0.556, respectively.

On to `COc1ccc([Si](C)(C)[C@H]2[C@H](CCO)O[C@@]3(C(=O)N(Cc4cccc(N5C(=O)c6cccc7cccc5c67)c4)c4ccccc43)[C@@H]2C)cc1`, for which the composite z-score in test [1] is 1.25; in test [2], -0.207; in [3] it was 0.442; in test [5], 0.668; in [6], 0.149; in [7], -0.437. Further, the composite z-score in test [8] was 0.277; in test [9], -0.701; in test [10], -0.345; in test [11], 1.06; in [13], -0.652; in test [14], 1.04. For the same compound, the composite z-score turned out to be 0.591 in [15]; 0.0618 in test [16]; 0.0121 in test [17]; 0.741 in [18]; 0.116 in test [19]; 0.621 in test [20]. For the same compound, the z-score in test [4] is -1.27 (inactive); in [12], -4.97.

For `COC(=O)[C@@]1(Cc2ccc(OC)cc2)[C@H]2c3cc(C(=O)N4CCCC4)n(CCc4ccccn4)c3C[C@H]2CN1C(=O)c1ccccc1`, the composite z-score in [1] is 1.18; in test [2], 0.904; in [3], 0.95; in [5], 0.289; in test [6], -0.282; in test [7] it was -0.664. The composite z-score in test [8] is -0.396; in test [9], -0.949; in test [10], 0.845; in test [11] it was -0.091; in test [13] it was -0.694; in test [14], 1.34. Further, the composite z-score turned out to be 0.61 in test [15]; 0.164 in test [16]; 1.23 in test [17]; 1.22 in test [18]; 0.432 in [19]; 0.329 in test [20]. Also, the z-score in [4] was -1.36 (inactive); in [12] it was -0.216.
